The values that follow come from PubChem BioAssay (Tox21).

Results filed as inconclusive are left out. Values without a mark were called inactive. Activity calls are given as the source filed them. Calls come from the whole dose curve; as a rule, active = well fitted cell-killing curve with a large enough effect in the repeat runs; inconclusive = weak or mixed curves, or effect the other way; inactive = flat fitted curve, though single readings scatter.

Experiment [1] in a line: cAMP Responsive Elements (CRE) small molecule antagonists, cell-based qHTS assay: qHTS cell viability counter screen (AID 2060913). Note: nearly all actives have a fitted effect of over 40% in size. The conditions noted are these: CRE-bla HEK293T viability, CellTiter-Glo luminescence, 5 h; series mostly up to 92.4 µM. The procedure, abridged: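 Viability of NKH477-stimulated (0.25 uM final) CRE-bla HEK293T cells is measured by CellTiter-Glo luminescence following 3 hrs compound exposure at 37 C.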
Background: Quantitative high-throughput screening tests each substance at several concentrations.

Experiment [2] in a line: cAMP Responsive Elements (CRE) small molecule agonists, cell-based qHTS assay: qHTS cell viability counter screen (AID 2060914). Note: nearly all actives have a fitted effect of over 50% in size. The conditions noted are these: CRE-bla HEK293T viability, CellTiter-Glo luminescence, 5 h; series mostly up to 92.4 µM. The method in brief: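 Cells are seeded and incubated 18 h, treated with compounds in DMSO for 3 h, read for the bla reporter, then given CellTiter-Glo; luminescence is measured after 30 min at room temperature.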
% is set by controls: 0 for no effect and ±100 for the full control effect.

With `O=C(Oc1ccccc1)c1ccccc1C(=O)Oc1ccccc1`, the Potency result in experiment [1] and in experiment [2] was “inactive” in each case.

For `CCOC(=O)C(F)(F)F`, the Potency entry in experiment [1] and in experiment [2] was “inactive” in each case.

Take `CCC(C)C(=O)OC` (centres undefined): the Potency result in experiment [1] and in experiment [2] was “inactive” in each case.

For `CCc1cccc(C)c1N(C(=O)CS(=O)(=O)O)C(C)COC` (centres undefined), the Potency entry in experiment [1] and in experiment [2] was “inactive” throughout.

Regarding `CC(C)(C)NCCNC(C)(C)C`, the Potency result in experiment [1] and in experiment [2] was “inactive” throughout.

Turning to `CC(C)=CCC/C(C)=C/CO`, the Potency entry in experiment [1] and in experiment [2] was “inactive” each time.

`O=C(CCN1CCC(c2ccccc2)C1)c1ccc2c(c1)OCCO2` (centres undefined): the Potency entry in experiment [1] and in experiment [2] was “inactive” each time.

As for `CCCCC(CC)COC(=O)c1ccccc1O` (centres undefined), the Potency entry in experiment [1] and in experiment [2] was “inactive” throughout.

In the case of `C1COC(NC(C2CC2)C2CC2)=N1`, the Potency entry in experiment [1] and in experiment [2] was “inactive” throughout.

`O=C1c2ccccc2-c2ccccc21`: the Potency entry in experiment [1] and in experiment [2] was “inactive” in each case.

Consider `C[Si](C)(C)C`, for which the Potency entry in experiment [1] and in experiment [2] was “inactive” in each case.

As for `COc1ccc(COC(C)=O)cc1`, the Potency entry in experiment [1] and in experiment [2] was “inactive” throughout.

On to `C[C@]12C[C@H](O)[C@H]3[C@@H](CCC4=CC(=O)CC[C@@]43C)[C@@H]1CC[C@@H]2C(=O)CO`, for which the Potency entry in experiment [1] and in experiment [2] was “inactive” throughout.

As for `NCCNCCO`, the Potency result in experiment [1] and in experiment [2] was “inactive” each time.

As to `O=C1c2ccccc2C(=O)C1c1ccc2cc(S(=O)(=O)O)cc(S(=O)(=O)O)c2n1`, the Potency entry in experiment [1] and in experiment [2] was “inactive” throughout.

On to `Cn1nnc2c(C(N)=O)ncn2c1=O`, for which the Potency entry in experiment [1] and in experiment [2] was “inactive” in each case.

As to `NC(Cc1ccc(Cl)cc1)C(=O)O` (centres undefined), the viability change, negative = cytotoxic in experiment [1] was 9.93% [at 0.349 µM]. The activity change, negative = cytotoxicity in experiment [2] was -0.576% [at 0.349 µM].

As for `C/C(=C\C(C)CC(C)CC(C)C)C1CC(=O)OC1=O` (centres undefined), the Potency entry in experiment [1] and in experiment [2] was “inactive” throughout.

`c1ccc(SCCSc2ccccc2)cc1`: the Potency result in experiment [1] and in experiment [2] was “inactive” each time.

For `CC(C)OCC1CO1` (centres undefined), the Potency entry in experiment [1] and in experiment [2] was “inactive” each time.

As to `NC(=O)NO`, the Potency entry in experiment [1] and in experiment [2] was “inactive” in each case.

Consider `CCn1ccc(NS(=O)(=O)c2ccc(N)cc2)nc1=O`, for which the Potency result in experiment [1] and in experiment [2] was “inactive” throughout.

Take `CC(=O)OCCC(C)CC(C)(C)C` (centres undefined): the Potency entry in experiment [1] and in experiment [2] was “inactive” throughout.

Take `CCn1nc(Cc2ccccc2)cc1C1CCN(C[C@H]2C[C@H](N(C)[C@@H](C(=O)O)C(C)C)C[C@@H]2c2cccc(F)c2)CC1`: the Potency result in experiment [1] and in experiment [2] was “inactive” throughout.

For the molecule `C=C[C@H]1CN2CC[C@H]1C[C@H]2[C@H](O)c1ccnc2ccc(OC)cc12`, the Potency result in experiment [1] and in experiment [2] was “inactive” in each case.

Turning to `C=C(C)C(=O)O[C@H]1C[C@@H]2CC[C@@]1(C)C2(C)C`, the Potency entry in experiment [1] and in experiment [2] was “inactive” throughout.

Take `CCOC(C)OCC`: the Potency result in experiment [1] and in experiment [2] was “inactive” each time.

In the case of `O=C(O)CCn1c2c(c3ccccc31)C[C@H](NS(=O)(=O)c1ccc(F)cc1)CC2`, the Potency entry in experiment [1] and in experiment [2] was “inactive” throughout.

Take `CCN(Cc1cccc(S(=O)(=O)O)c1)c1ccccc1`: the Potency result in experiment [1] and in experiment [2] was “inactive” each time.

Take `C=C(C)C(=O)OC1CC(C)CC(C)(C)C1` (centres undefined): the Potency result in experiment [1] and in experiment [2] was “inactive” each time.

Regarding `CCCCCCCCCCCCCC(=O)OCC`, the Potency entry in experiment [1] and in experiment [2] was “inactive” each time.

`CCCCCC(CC)OC(=O)CCCOc1ccc(Cl)cc1Cl` (centres undefined): the Potency entry in experiment [1] and in experiment [2] was “inactive” throughout.

For `CCCCCc1ccc(N)cc1`, the Potency entry in experiment [1] and in experiment [2] was “inactive” throughout.

`Cc1ncc([N+](=O)[O-])n1C`: the Potency entry in experiment [1] and in experiment [2] was “inactive” in each case.

Regarding `CC(C)NCC(O)COc1cccc2[nH]ccc12` (centres undefined), the Potency entry in experiment [1] and in experiment [2] was “inactive” in each case.

On to `CCCCC(CC)COP(=O)(OCC(CC)CCCC)OCC(CC)CCCC` (centres undefined), for which the Potency entry in experiment [1] and in experiment [2] was “inactive” in each case.

With `O=C1N=C(O)CN1/N=C/c1ccc(-c2ccc([N+](=O)[O-])cc2)o1`, the Potency entry in experiment [1] and in experiment [2] was “inactive” throughout.

Consider `COc1ccc2[nH]cc(CCNC(C)=O)c2c1`, for which the Potency result in experiment [1] and in experiment [2] was “inactive” each time.

For `CC(C)(C)NCC(O)COc1ccccc1OCC1CCCO1` (centres undefined), the Potency result in experiment [1] and in experiment [2] was “inactive” throughout.

As for `CC(C)CC(O)Cc1ccccc1` (centres undefined), the Potency result in experiment [1] and in experiment [2] was “inactive” each time.

Take `CO[C@H]1C=CO[C@@]2(C)Oc3c(C)c(O)c4c(O)c(c5c(c4c3C2=O)=NC2(CCN(CC(C)C)CC2)N=5)NC(=O)/C(C)=C\C=C/[C@H](C)[C@H](O)[C@@H](C)[C@@H](O)[C@@H](C)[C@H](OC(C)=O)[C@@H]1C`: the Potency result in experiment [1] and in experiment [2] was “inactive” each time.

In the case of `C=C(C)[C@H]1CC=C(C)C(=O)C1`, the Potency result in experiment [1] and in experiment [2] was “inactive” throughout.

As for `C1CCCC1`, the Potency entry in experiment [1] and in experiment [2] was “inactive” in each case.

In the case of `O=CCc1ccccc1`, the Potency result in experiment [1] and in experiment [2] was “inactive” each time.

For `OC[C@H]1O[C@@H]2O[C@H]3[C@H](O)[C@@H](O)[C@@H](O[C@H]4[C@H](O)[C@@H](O)[C@@H](O[C@H]5[C@H](O)[C@@H](O)[C@@H](O[C@H]6[C@H](O)[C@@H](O)[C@@H](O[C@H]7[C@H](O)[C@@H](O)[C@@H](O[C@H]1[C@H](O)[C@H]2O)O[C@@H]7CO)O[C@@H]6CO)O[C@@H]5CO)O[C@@H]4CO)O[C@@H]3CO`, the Potency result in experiment [1] and in experiment [2] was “inactive” each time.

With `CCCCCCCCCCCC(=O)Cl`, the Potency entry in experiment [1] and in experiment [2] was “inactive” each time.

In the case of `C=CCOc1ccccc1OCC(O)CNC(C)C` (centres undefined), the Potency entry in experiment [1] and in experiment [2] was “inactive” each time.
